# High-throughput results from PubChem.
# TRHR agonist – activates the human TRH receptor; P34981; TRHR cells, calcium flux fluo-8, FDSS agonist mode; activation, % at 2 µM; 360,000 tested, 0.18% active; AID 493084; further: 0% is about no effect
# Target sequence (P34981 whole entry, looked up): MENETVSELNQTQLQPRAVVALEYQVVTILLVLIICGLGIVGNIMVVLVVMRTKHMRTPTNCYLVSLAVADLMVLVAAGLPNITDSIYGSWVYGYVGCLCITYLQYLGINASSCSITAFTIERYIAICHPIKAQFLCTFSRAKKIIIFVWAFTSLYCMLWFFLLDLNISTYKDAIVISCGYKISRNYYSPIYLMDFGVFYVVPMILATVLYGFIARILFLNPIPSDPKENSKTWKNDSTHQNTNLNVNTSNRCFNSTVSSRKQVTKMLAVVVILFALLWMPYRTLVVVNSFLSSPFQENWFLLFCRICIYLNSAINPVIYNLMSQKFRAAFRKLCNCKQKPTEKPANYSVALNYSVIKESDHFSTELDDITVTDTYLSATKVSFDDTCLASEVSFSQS
#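 TRHR-expressing cells loaded with fluo-8 calcium dye; 23 nL library compound pin-transferred, kinetic FDSS fluorescence (Ex 480/Em 530) recorded about 180 s for agonist-induced calcium release, before a 10 nM TRH EC20 addition for potentiator mode.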
# D1 PAM – potentiators of human D1 dopamine receptor | P21728 | HEK293 TREx D1 cells, calcium flux, dopamine EC20 potentiation | potentiation, % at 10 µM | 360,000 tested, 0.036% active; in the data active means potentiation above about 30%; further: 0% is about no effect
# TRHR PAM – allosterically enhances the human TRH receptor | 360,000 tested, 0.66% active | P34981 | AID 493056 | TRHR cells, fluo-8 calcium fluorescence, EC20 TRH enhancement | enhancement, % at 2 µM; in the data active means enhancement above about 30%; further: 0% is about no effect
#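 TRHR-expressing cells loaded with fluo-8 calcium dye were read kinetically (ex 480/em 530) during compound addition, then stimulated with an EC20 of TRH (10 nM final). Enhancement of the Gq-mediated intracellular calcium response was scored.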
# D1 ag – agonists of human D1 dopamine receptor; P21728; HEK293 T-REx D1 cells, calcium flux, agonist mode; activation, % at 2 µM; 360,000 tested, 1% active; AID 504660; further: 0% is about no effect
#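 Agonism was scored from calcium flux recorded over 180 s (1 read/s) after pintool compound addition, following a 10-cycle baseline. Cells were inducible force-coupled HEK293 TREx D1, plated overnight at 30 C and loaded with no-wash calcium dye.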
# D1 antag – human D1 dopamine receptor antagonism | P21728 | activity change, negative = inhibition, % at 10 µM | HEK293 TREx D1 cells, calcium flux, dopamine EC80; active compounds read low | 360,000 tested, 3.2% active | AID 504652; in the data active means activity change below about -30%; further: on the % scale 0 is the no-effect control and ±100 the full control effect
#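 Using tetracycline-induced force-coupled D1 Hek293 cells and a calcium dye, signals were followed for 180 s after compound, then for 180 s after EC80 dopamine, to detect inhibitors.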
# Numbers without * were called inactive; x = no result shown; ! = a repeat was not active. The list is not random: actives were taken first. Their share in the collection is about 4.7%. Unless noted, no stated cut-off is given here; in the data, active means activation above about 30%; inactive means the rest.
SMILES,TRHR agonist,D1 PAM,TRHR PAM,D1 ag,D1 antag
CCOC(=O)Cn1c(=O)n(-c2cccc(Cl)c2)c2nc(-c3ccccc3Cl)nc(C(N)=O)c21,0.1,-1.9,9.5,-1.2,11.8
O=C(COc1ccccc1F)N1CCc2ccccc2C1,-0.2,-1.4,-1.4,1.1,-57.9*
CCOc1ccc(S(=O)(=O)Nc2cccnc2)cc1,-0.1,1.6,0.3,4.5,0.6
OCc1ccccc1OCCCOc1cccc2cccnc12,-0.7,-13.8,-0.4,2.4,-30.6*
CCc1nnc(NC(=O)CSc2nc3c([nH]c4ccccc43)c(=O)n2-c2ccc(C)cc2)s1,-0.1,-4.8,7.4,0.2,-9.5
CCSc1nnc2ccc(-c3ccc(C)cc3)nn12,0.0,-4.1,-3.2,58.8*,-28.2
CCc1ccccc1Nc1ncnc2c1nc1n2CCCC1,-0.1,-0.8,6.9,-0.2,-11.1
COc1ccc(NC(=O)[C@@]2(CC(=O)O)CC(/C=C/c3ccccc3)=NO2)cc1,1.2,-6.5,-1.3,0.9,4.4
COc1ccc(-n2c(O)c(/C=N/Nc3nc(C)cc(C)n3)c3ccccc3c2=O)cc1OC,0.4,2.5,-1.7,-2.0,16.1
CCOC(=O)c1ccc(-n2c(CN(CC)CC)nc3ccc([N+](=O)[O-])cc3c2=O)cc1,0.6,-1.9,-6.8,6.5,-4.3
CCOC(=O)C1CCN(C(=O)c2ccc(-n3ccc4ccccc43)s2)CC1,0.2,-5.2,-4.8,2.6,-15.0
Cc1c(Cl)cccc1NC(=S)NCc1ccccc1Cl,0.7,-5.7,0.6,24.1,-22.0
Cc1cccc(C(=O)N(Cc2ccco2)Cc2ccccc2F)c1,-2.0,3.1,-4.0,0.7,-9.1
COc1ccc2c(c1)CCc1c(C(=O)Nc3c(C)nn(Cc4ccccc4Cl)c3C)noc1-2,-0.9,-1.9,4.5,17.8,-40.1*
O=C(COC(=O)c1cc(S(=O)(=O)NCc2ccccc2)ccc1O)NCc1ccccc1,0.1,5.6,0.8,2.0,-3.4
CCOc1cc(/C=N\NC(=O)c2ccc(NC(=O)C(C)(C)C)cc2)ccc1OC(=O)c1ccc(C)cc1,0.4,-3.1,1.0,1.1,13.5
O=C(CN(Cc1ccc(F)cc1)C(=O)CCC(=O)Nc1nccs1)NCc1ccccc1,0.1,-7.2,-2.3,1.9,-91.5*
CSc1nccc(Oc2cccc(C#N)c2)n1,-1.0,-10.2,0.0,1.9,-33.0*
COc1cc(NC(=O)c2c(C)nn(-c3ccc(F)cc3)c2-n2cccc2)cc(OC)c1,41.6*,-1.1,8.7,5.5,0.2
Cc1nc2sc(C(c3ccco3)N3CC(C)OC(C)C3)c(O)n2n1 (configuration not stated),-0.2,6.7,30.9*,0.0,4.1
O=C(CSc1nccc(=O)[nH]1)NCc1ccc2c(c1)OCO2,0.3,2.5,3.0,1.6,-35.1*
COc1ccnc(Oc2cc(Cl)cc(Cl)c2)c1C#N,0.0,-0.7,0.4,-0.4,-5.1
CC1CCc2sc(C(=O)NCC(C)(C)N3CCOCC3)cc2C1 (configuration not stated),-0.2,-1.9,4.1,2.7,-68.0*
Cc1noc(C)c1S(=O)(=O)Nc1ccc(C(=O)N2CCN(c3ccc(Cl)cc3)CC2)cc1,0.2,-7.2,-0.6,20.3,-36.0*
CCOc1ccc(-c2nnc3ccc(SCC(=O)Nc4nc5ccccc5s4)nn23)cc1,0.4,-10.1,1.4,0.0,7.5
SMILES,TRHR agonist,D1 PAM,TRHR PAM,D1 ag,D1 antag
CC(Cc1cccs1)NC(=S)Nc1ccc(Cl)cc1 (configuration not stated),0.4,-9.2,-6.4,21.6,-59.6*
CCOc1ccc(NS(=O)(=O)c2c(C)nc3sccn3c2=O)cc1,0.8,-10.3,-5.9,6.8,-33.8*
CCc1nc2ccccc2c(C(=O)O)c1C,-0.6,-3.1,-3.0,2.2,2.5
CCn1c(SCC(N)=O)nc2c1c(=O)n(C)c(=O)n2C,1.3,0.6,1.9,0.4,-20.8
Cc1ccc(C(=O)NCC(=O)OCC(=O)N2CC(C)OC(C)C2)cc1 (configuration not stated),0.7,-3.2,-2.2,0.9,-0.4
CCOCCn1c(SCc2ccc(F)cc2)nc2c1c(=O)[nH]c(=O)n2C,-0.6,-1.6,-4.4,0.3,1.6
COc1ccc(C(=O)C(CCCCC(CN(C)C)C(=O)c2ccc(OC)cc2)CN(C)C)cc1 (configuration not stated),3.1,-10.0,-3.1,24.3,-39.6*
C=CCNC(=S)NNC(=O)CC12CC3CC(CC(C3)C1)C2,0.2,-15.4,-26.0,0.6,-42.2*
CC(NCC(O)COCc1ccc(Cl)cc1)c1ccccc1 (configuration not stated),0.3,-8.4,-2.1,11.8,-19.6
N#Cc1ccc(Oc2c(Cl)cncc2Cl)cc1,-0.5,-3.0,36.7*,4.5,7.4
O=C(CN1C(=O)S/C(=C/c2ccccn2)C1=O)N1CCOCC1,1.6,2.6,3.2,2.6,-0.9
COc1ccc(OC)c(-c2cc(C(=O)NCc3ccco3)no2)c1,0.1,-16.2,-5.1,3.2,-33.5*
CCCC(C(=O)NC(C)(C)C)N(CC1CCCO1)C(=O)CNS(=O)(=O)c1ccc(F)cc1 (configuration not stated),0.0,-5.8,-6.0,0.4,1.3
CCOc1ccc(CCNC(=O)Cn2ncn3c(cc4sc(C)cc43)c2=O)cc1OCC,0.3,1.7,3.6,0.0,10.7
CC(Sc1nc2ccccc2n1C)C(=O)Nc1ccc(N2CCOCC2)cc1 (configuration not stated),-0.7,-0.3,6.6,0.5,-0.5
COc1ccc(NC(=O)c2cccc(N3C(=O)C4C5CCC(C5)C4C3=O)c2)cc1 (configuration not stated),0.1,-2.2,13.8,5.6,-79.9*
S=C(Nc1ccc(Nc2ccccc2)cc1)NN1CCOCC1,-0.1,0.0,8.6,2.4,6.8
COc1ccc(S(=O)(=O)N(CC(=O)Nc2ccc(Br)cc2)Cc2ccccc2)cc1,2.3,-1.6,-2.3,8.5,-6.1
Cc1ccc(/C=N/NC(=O)c2nnn(-c3nonc3N)c2CN(C)C)o1,-0.7,-4.2,32.4*,0.2,-14.2
CCOC(=O)c1c(C)n(-c2ccccc2)c2ccc(OC(=O)COc3ccc(Cl)cc3)cc12,0.9,1.0,-10.5,0.5,5.1
CCOc1ccc(CNCCSc2nnnn2C)cc1OC,0.6,-0.6,-0.4,-1.4,-9.9
Cc1cc(=O)oc2c(CN3CCCCC3)c(O)c(Cl)cc12,-1.4,-3.3,18.9,-3.1,-15.1
Cc1ccc(CN2C3CCCC2CC(NC(=O)c2ccc(F)cc2)C3)cc1 (configuration not stated),0.8,-12.3,-1.2,8.4,-44.8*
CCOC(=O)Cn1nnc(-c2cc(OC)c(OC)c(OC)c2)n1,-0.1,-1.6,-3.9,5.1,-20.0
CN(C)c1ccc(/C=C/c2cc[n+]([O-])cc2)cc1,60.6*,-5.2,2.1,72.7*,23.5
O=c1[nH]c2ccc(NCc3ccc(-c4ccc(Cl)cc4)o3)cc2[nH]1,-2.6,-0.5,9.0,-2.7,-8.8
